# Measured values taken from PubChem BioAssay AID1259240 (Keith Lab, Institute of Cancer Science, University of …, 2017).
# A number with no mark means an inactive call. Activity calls are given as the source filed them. Rule as the data show it: active = fold change mostly below about -2 (no sharp cut-off); inactive = mostly above about -1.8.
# Assay: modulation of TERT promoter-driven luciferase – cell-based, luciferase reporter, human, primary screen (AID 1259240)
# Details: A2780 TERT promoter luciferase reporter, 16 h; at 20 µM, fold versus average of vehicle-only wells
SMILES,fold change,outcome
COCCn1c(C)cc(C(=O)CSc2nnc3c(C)cc4ccccc4n23)c1C,1.96,
CCc1ccc2c(c1)c1n[nH]c(=S)nc1n2C,-1.88,
CCCn1c(NCc2cccs2)nc2ccccc21,1.22,
O=C(NCCCN1CCCC1)c1ccc2nc(N3CCOCC3)sc2c1,-1.09,
O=C1C2C(c3cccs3)NC(Cc3ccccc3)(C(=O)O)C2C(=O)N1c1ccc(F)cc1 (stereo not drawn),-1.06,
CCCc1nnc2n1Nc1nc3ccccc3nc1S2,1.62,
Cn1c(=O)c2c(SCC(=O)Nc3ccc([N+](=O)[O-])cc3)nc(-c3ccc(F)cc3)nc2n(C)c1=O,1.08,
O=C(CN1C(=O)COc2ccc(S(=O)(=O)N3CCOCC3)cc21)N1CCC2(CC1)OCCO2,1.48,
Cn1c(SCC(=O)NCc2ccco2)nnc1-c1c[nH]c2ccccc12,,inactive
CCN(CC)C(=O)Nc1ccc2snnc2c1,-1.04,
COc1ccc(OC(C)c2nc(-c3ccc(C)cc3)no2)cc1 (stereo not drawn),-1.29,
CC(C)OCCCNC(=O)Cc1ccc(NC2=NC3CS(=O)(=O)CC3S2)cc1 (stereo not drawn),-1.17,
CN(C)CCCN1C(=O)CSC1c1ccccc1 (stereo not drawn),-1.42,
CCCN(CCC)S(=O)(=O)c1ccc2c(c1)oc(=O)n2CC(=O)OCC,-1.16,
COC(=O)c1cccnc1-n1c(=O)c2cccnc2n(Cc2ccc(C#N)cc2)c1=O,-1.61,
Cc1cc(=O)n2[nH]c(NC(=O)c3cccs3)nc2n1,-1.29,
COc1ccc(OC)c(S(=O)(=O)c2cc3cccc(OC)c3oc2=O)c1,-1.07,
Cc1ccc(C)c(Nc2nc3ccccc3n3nnnc23)c1,1.43,
Cc1cccc(C(=O)N2N=C(c3ccc(NS(C)(=O)=O)cc3)CC2c2ccco2)c1 (stereo not drawn),1.31,
Cc1cc(C)c2sc(-c3ccccc3)cc(=O)c2c1,-37 (active),
CCOC(=O)c1nn(-c2ccc(Cl)cc2)c(=O)c2c(NC(=O)C3CC3)scc12,-1.1,
COC(=O)c1ccc(C(=O)OC)c(NC2=NS(=O)(=O)c3ccccc32)c1,1.16,

SMILES,fold change,outcome
O=C(O)CSc1ncn(-c2ccccc2)n1,-4.67 (active),
COc1cc(OC)c(-c2nc(-c3ccc(C)cc3)no2)cc1OC,1.55,
CCOc1ccc2c(c1)CN(c1ccc(Cl)cc1)CO2,-1.19,
CCOC(=O)C(C)Sc1nnc(-c2c[nH]c3ccccc23)n1CC (stereo not drawn),,inactive
O=C(O)C1CCN(c2nc3ccccc3n2Cc2ccccc2F)CC1,1.02,
CCOC(=O)c1ccc(-c2c(C(F)(F)F)oc3cc(O)c(CC)cc3c2=O)o1,-2.58 (active),
CC(=O)NC1=NN(C(C)=O)C2(S1)C(=O)N(C)c1ccccc12 (stereo not drawn),-1.23,
O=C(O)COc1ccc(/C=C2/NC(=O)N(c3ccccc3)C2=O)cc1,-1.53,
CCc1ccc2[nH]cc(S(=O)(=O)c3ccc(C)c(C)c3)c(=O)c2c1,1.15,
O=C1c2cccnc2C(=O)N1CNc1ccc(Cl)cc1,1.07,
Cc1ccc(-c2n[nH]c3c2C(c2ccccn2)N(c2ccc(C(=O)O)cc2)C3=O)cc1 (stereo not drawn),-1.91,
Cc1cc(C)c(Cn2c3ccccc3c3cnn(CC(=O)NCC4CCCO4)c(=O)c32)c(C)c1 (stereo not drawn),-1.24,
COC(=O)c1ccc(C2NC(=O)c3n[nH]c(C)c32)cc1 (stereo not drawn),-1.08,
CC(=O)N1CSCC1C(=O)N1CCN(c2ccc(N3CCOCC3)nn2)CC1 (stereo not drawn),-1.03,
CCOC(=O)C1=C(CS(=O)(=O)c2ccc(F)cc2)NC(=O)NC1c1cc(OC)ccc1OC (stereo not drawn),1.65,
COc1ccc(/C=C/c2nc3scc(-c4cccs4)c3c(=O)o2)cc1,-1.6,
Cn1c2ccccc2c2c(C(=O)Nc3ccccc3F)cn(C3CCCC3)c(=O)c21,-1.15,
COc1cc2c(=O)c(S(=O)(=O)c3ccccc3)cn(Cc3ccccc3F)c2cc1OC,1.06,
Cn1c(=O)c2c(SCC(=O)N3CCOCC3)nc(-c3ccco3)nc2n(C)c1=O,1.36,
COCCN1C(=O)C(=O)/C(=C(\O)c2ccc(C)cc2)C12C(=O)N(C)c1ccccc12 (stereo not drawn),-1.06,
O=C(NCc1ccc(Cl)cc1)c1c[nH]n2c(=O)cc(C3CCNCC3)nc12,-1.87,
